# Test results taken from PubChem BioAssay (EPA / NIEHS).
# Inconclusive results are not listed. Where a structure was tested more than once in an assay, its records may differ in their call. The source made the active and inactive calls. The calls were made as follows, unless noted: active = hit-call score of the fitted dose curve at least 0.9, where 1 is the maximum; inactive = score below 0.9.
# Legend:
# [1] = biological target: Hepatocyte nuclear factor 6 (Homo sapiens) (UniProt Q9UBC0); test: ATG_HNF6_CIS: Attagene CIS-FACTORIAL HepG2 Assay for human Hepatocyte Nuclear Factor 6 (HNF6) (AID 2282952); conditions: HepG2 Attagene cis-factorial HNF6 reporter transcription; actives raise or lower the signal
# Summary of the method: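 Multiplexed mRNA reporter assay in transfected HepG2; 24 h dosing; RT-PCR plus capillary electrophoresis fluorescence; DMSO-referenced bidirectional curve fitting.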
# [2] = ATG_MRE_CIS: Attagene CIS-FACTORIAL HepG2 Assay for human Metal Responsive Element (MRE) (AID 2282954); conditions: HepG2 MRE cis-reporter transcription, Attagene multiplex; actives raise or lower the signal
# Summary of the method: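 After a 24 h chemical exposure, transiently transfected HepG2 cells yield RNA whose reporter sequences are amplified, FAM-labelled and sized by capillary electrophoresis. Curves are fitted bidirectionally relative to DMSO.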
# [3] = ATG_PBREM_CIS: Attagene CIS-FACTORIAL HepG2 Assay for human Phenobarbital-responsive Enhancer Module (PBREM) (AID 2282955); conditions: HepG2 PBREM cis-reporter, Attagene multiplexed transcription; actives raise or lower the signal
# Summary of the method: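 After a 24 h incubation with test chemical, transfected HepG2 cells yield total RNA; reporter-specific RT-PCR products are fluorescently labelled, HpaI-digested and resolved by capillary electrophoresis against ROX size standards.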
# [4] = biological target: Paired box protein Pax-6 (Homo sapiens) (UniProt P26367); test: ATG_Pax6_CIS: Attagene CIS-FACTORIAL HepG2 Assay for human Paired Box 6 (PAX6) (AID 2282956); conditions: HepG2 CIS-FACTORIAL PAX6 reporter transcription, RNA readout; actives raise or lower the signal
# Summary of the method: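 After twenty-four hours of chemical exposure, transfected HepG2 cells are harvested for RNA. Cis-promoter reporter transcripts are amplified, fluorescently labelled and sized by capillary electrophoresis, with gain and loss of signal scored against DMSO.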
# [5] = ATG_PXRE_CIS: Attagene CIS-FACTORIAL HepG2 Assay for human Pregnane X Receptor Element (PXRE) (AID 2282957); conditions: HepG2 Attagene CIS-FACTORIAL PXRE reporter, mRNA; actives raise or lower the signal
# Summary of the method: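 Cells: HepG2, transiently transfected reporter units under cis promoter control. Exposure: 24 h. Detection: reporter mRNA via RT-PCR/CE fluorescence; bidirectional fitting, DMSO-referenced.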
# [6] = ATG_PPRE_CIS: Attagene CIS-FACTORIAL HepG2 Assay for human Peroxisome Proliferator-activated Response Element (PPRE) (AID 2282958); conditions: HepG2 PPRE cis-element reporter, Attagene transcription factor profiling; actives raise or lower the signal
# Summary of the method: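 Multiplexed reporter transcription units under cis-regulatory promoters were transfected into HepG2 cells to capture endogenous factor activity. A 24 h incubation preceded RNA isolation and fluorescent RT-PCR fragment analysis.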
# [7] = ATG_RORE_CIS: Attagene CIS-FACTORIAL HepG2 Assay for human RAR-related Orphan Receptor Element (RORE) (AID 2282959); conditions: HepG2 Attagene cis-factorial RORE reporter, mRNA; actives raise or lower the signal
# Summary of the method: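 Fluorescence intensity of reporter-specific cDNA fragments, separated by capillary electrophoresis, gives the signal. Source: HepG2 liver cells transiently transfected with cis-element reporters and exposed 24 h; DMSO-normalized bidirectional fit.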
# [8] = ATG_Sox_CIS: Attagene CIS-FACTORIAL HepG2 Assay for human SRY-box transcription factor (SOX) (AID 2282960); conditions: HepG2 Attagene cis-factorial SOX reporter, mRNA; actives raise or lower the signal
# Summary of the method: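 After 24 h of chemical treatment, transfected HepG2 reporter cells are lysed for total RNA. Transcript levels come from RT-PCR with labelled primer extension and capillary electrophoresis, analysed bidirectionally versus DMSO.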
# [9] = biological target: Transcription factor Sp1 (Homo sapiens) (UniProt P08047); test: ATG_Sp1_CIS: Attagene CIS-FACTORIAL HepG2 Assay for human Specificity Protein 1 (Sp1) (AID 2282961); conditions: HepG2 Sp1 cis-reporter transcription, actives raise or lower the signal
# Summary of the method: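 Sp1-driven reporter mRNA, read as capillary electrophoresis fluorescence after RT-PCR, in transiently transfected HepG2 cells dosed for 24 h; signal change in either direction relative to DMSO.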
# [10] = ATG_SREBP_CIS: Attagene CIS-FACTORIAL HepG2 Assay for human Sterol Regulatory Element Binding (SREBP) (AID 2282962); conditions: HepG2 Attagene cis-factorial SREBP reporter, mRNA; actives raise or lower the signal
# Summary of the method: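 Twenty-four hours after chemical dosing of transfected HepG2 cultures, reporter RNA was converted to cDNA, amplified, end-labelled with 6-FAM and resolved by capillary electrophoresis. Responses were fitted relative to DMSO.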
# [11] = biological target: Signal transducer and activator of transcription 3 (Homo sapiens) (UniProt P40763); test: ATG_STAT3_CIS: Attagene CIS-FACTORIAL HepG2 Assay for human Signal Transducer and Activator of Transcription 3 (STAT3) (AID 2282963); conditions: HepG2, Attagene cis-factorial STAT3 reporter transcription; actives raise or lower the signal
# Summary of the method: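 After a 24 h compound incubation, total RNA from MRTU-transfected HepG2 cells was converted to cDNA and reporter sequences PCR-amplified, labelled and profiled by capillary electrophoresis. Gain and loss of signal were referenced to DMSO.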
# [12] = ATG_TA_CIS: Attagene CIS-FACTORIAL HepG2 Assay for human TA Basal Promoter (AID 2282964); conditions: HepG2 Attagene CIS-factorial TA basal promoter reporter; actives raise or lower the signal
# Summary of the method: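 Transfected HepG2, 24 h compound exposure; RNA → RT-PCR → FAM primer extension → HpaI cut → CE fluorescence. Gain/loss-of-signal fitted against DMSO negative control. Background-control readout.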
# [13] = ATG_TCF_b_cat_CIS: Attagene CIS-FACTORIAL HepG2 Assay for human T-Cell-Factor with beta-catenin (TCF/b-cat) (AID 2282965); conditions: HepG2 TCF/beta-catenin cis-reporter transcription, actives raise or lower the signal
# Summary of the method: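 Measured: reporter mRNA in HepG2 transiently transfected with cis-promoter reporter units, 24 h after chemical addition. Fitting was bidirectional, DMSO as negative control.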
# [14] = ATG_TAL_CIS: Attagene CIS-FACTORIAL HepG2 Assay for human TAL Basal Promoter (AID 2282966); conditions: HepG2 Attagene cis-factorial TAL promoter reporter; actives raise or lower the signal;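 also: background control endpoint measuring basal TAL promoter reporter mRNA not a specific factor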
# Summary of the method: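 RT-PCR plus capillary electrophoresis quantifies reporter mRNA induction in transiently transfected HepG2 cells after 24 h chemical treatment. DMSO serves as negative control and baseline for bidirectional fitting.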
# [15] = ATG_TGFb_CIS: Attagene CIS-FACTORIAL HepG2 Assay for human Transforming Growth Factor (TGF) (AID 2282967); conditions: HepG2 Attagene CIS TGFb reporter, mRNA transcription; actives raise or lower the signal
# Summary of the method: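 Readout: fluorescently labeled reporter cDNA fragments resolved by capillary electrophoresis after RT-PCR. Transfected HepG2 cells dosed for 24 h; endogenous TF activity at TGFB1-linked cis element; gain or loss fitted relative to DMSO.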
# [16] = ATG_VDRE_CIS: Attagene CIS-FACTORIAL HepG2 Assay for human Vitamin D Receptor Element (VDRE) (AID 2282968); conditions: HepG2 VDRE cis-reporter transcription, actives raise or lower the signal
# Summary of the method: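 In transiently transfected HepG2 liver cells, gain or loss of reporter mRNA after 24 h exposure is scored relative to DMSO, using fluorescence detection by capillary electrophoresis of RT-PCR products.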
# [17] = biological target: Heat shock factor protein 1 (Homo sapiens) (UniProt Q00613); test: ATG_HSE_CIS: Attagene CIS-FACTORIAL HepG2 Assay for human Heat Shock Transcription Factor 1 (HSE) (AID 2282953); conditions: HepG2 HSE cis-reporter, Attagene RNA transcription; actives raise or lower the signal
# Summary of the method: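 Read-out: fluorescence of reporter-specific RT-PCR fragments separated by capillary electrophoresis. HepG2 carrying transfected cis-element reporter units; 24 h dosing; activity fitted in both directions relative to DMSO baseline.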
# [18] = biological target: Estrogen receptor (Homo sapiens) (UniProt P03372); test: ATG_ERa_TRANS: Attagene TRANS-FACTORIAL HepG2 Assay for human Estrogen Receptor alpha (ERa) (AID 2282970; active = hit-call score of the fitted dose curve at least 0.9, where 1 is the maximum); conditions: HepG2 Attagene TRANS ERa GAL4 reporter, mRNA
# Summary of the method: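 Cells: HepG2, transiently transfected. Construct: GAL4-UAS reporter units regulated by exogenous NR-Gal4 chimeras. Time: 24 h. Detection: reporter mRNA by RT-PCR, capillary electrophoresis, fluorescence. Baseline: DMSO, upward fitting.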
# [19] = biological target: Nuclear receptor subfamily 1 group I member 3 (Homo sapiens) (UniProt Q14994); test: ATG_CAR_TRANS: Attagene TRANS-FACTORIAL HepG2 Assay for human Constitutive Androstane Receptor (CAR) (AID 2282969; active = hit-call score of the fitted dose curve at least 0.9, where 1 is the maximum;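 also: activators raise reporter mRNA above DMSO so AC50 marks induction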); conditions: HepG2 Attagene TRANS-FACTORIAL CAR reporter
# Summary of the method: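 Readout is reporter mRNA induction, quantified by fluorescent primer extension and capillary electrophoresis after RT-PCR. Cells were HepG2 transiently carrying chimeric NR-Gal4 constructs with GAL4-UAS reporters, treated for 24 h; activity scored upward from DMSO.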
# Sequence of Transcription factor Sp1 (Homo sapiens) (P08047 whole entry, looked up): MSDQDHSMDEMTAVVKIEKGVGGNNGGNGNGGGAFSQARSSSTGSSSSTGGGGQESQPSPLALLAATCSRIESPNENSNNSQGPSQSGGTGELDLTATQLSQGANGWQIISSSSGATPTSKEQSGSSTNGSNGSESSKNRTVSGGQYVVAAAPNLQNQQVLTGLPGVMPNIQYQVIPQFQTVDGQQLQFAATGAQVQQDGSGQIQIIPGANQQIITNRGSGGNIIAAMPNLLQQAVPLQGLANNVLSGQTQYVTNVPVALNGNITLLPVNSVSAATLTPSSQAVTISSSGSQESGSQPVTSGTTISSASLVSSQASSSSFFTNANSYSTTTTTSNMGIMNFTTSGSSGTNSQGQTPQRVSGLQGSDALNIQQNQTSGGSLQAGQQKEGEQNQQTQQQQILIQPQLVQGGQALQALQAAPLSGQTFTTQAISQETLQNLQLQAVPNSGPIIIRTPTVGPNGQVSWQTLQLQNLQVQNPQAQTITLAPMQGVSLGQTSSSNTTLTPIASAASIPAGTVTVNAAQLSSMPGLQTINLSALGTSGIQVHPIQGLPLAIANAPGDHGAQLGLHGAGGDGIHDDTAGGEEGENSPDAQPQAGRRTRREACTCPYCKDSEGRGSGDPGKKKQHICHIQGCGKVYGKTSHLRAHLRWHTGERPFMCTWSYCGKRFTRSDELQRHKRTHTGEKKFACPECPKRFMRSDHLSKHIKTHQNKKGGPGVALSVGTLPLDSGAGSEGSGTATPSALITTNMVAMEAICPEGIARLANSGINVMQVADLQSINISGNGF
# Sequence of Heat shock factor protein 1 (Homo sapiens) (Q00613 whole entry, looked up, the tested form may be a part): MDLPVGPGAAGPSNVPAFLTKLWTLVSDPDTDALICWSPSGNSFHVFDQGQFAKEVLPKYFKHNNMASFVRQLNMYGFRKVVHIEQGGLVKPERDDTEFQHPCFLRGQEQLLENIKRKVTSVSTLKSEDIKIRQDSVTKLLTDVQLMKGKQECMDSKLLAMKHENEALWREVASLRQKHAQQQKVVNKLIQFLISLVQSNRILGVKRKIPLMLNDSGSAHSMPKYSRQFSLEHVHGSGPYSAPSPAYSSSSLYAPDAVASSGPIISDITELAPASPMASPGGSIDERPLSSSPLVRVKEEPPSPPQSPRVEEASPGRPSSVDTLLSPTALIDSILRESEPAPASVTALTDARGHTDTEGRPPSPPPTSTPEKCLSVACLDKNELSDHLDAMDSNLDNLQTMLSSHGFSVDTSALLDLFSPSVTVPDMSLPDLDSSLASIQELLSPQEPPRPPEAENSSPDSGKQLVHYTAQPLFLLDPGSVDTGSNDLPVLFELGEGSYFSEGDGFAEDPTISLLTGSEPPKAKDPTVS
# Sequence of Paired box protein Pax-6 (Homo sapiens) (P26367 whole entry, looked up): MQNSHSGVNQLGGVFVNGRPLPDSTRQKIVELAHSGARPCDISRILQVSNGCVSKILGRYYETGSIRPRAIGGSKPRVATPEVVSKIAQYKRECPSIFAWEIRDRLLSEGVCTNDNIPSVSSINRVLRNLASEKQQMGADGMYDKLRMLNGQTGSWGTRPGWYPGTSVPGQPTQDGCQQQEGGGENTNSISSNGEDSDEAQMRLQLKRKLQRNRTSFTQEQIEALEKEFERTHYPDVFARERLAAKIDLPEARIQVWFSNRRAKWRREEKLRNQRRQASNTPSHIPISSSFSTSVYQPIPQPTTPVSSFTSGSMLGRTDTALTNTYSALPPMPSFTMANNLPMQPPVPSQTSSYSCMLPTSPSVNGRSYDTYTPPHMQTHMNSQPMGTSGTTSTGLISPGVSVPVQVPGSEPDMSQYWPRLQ
# Sequence of Hepatocyte nuclear factor 6 (Homo sapiens) (Q9UBC0 whole entry, looked up): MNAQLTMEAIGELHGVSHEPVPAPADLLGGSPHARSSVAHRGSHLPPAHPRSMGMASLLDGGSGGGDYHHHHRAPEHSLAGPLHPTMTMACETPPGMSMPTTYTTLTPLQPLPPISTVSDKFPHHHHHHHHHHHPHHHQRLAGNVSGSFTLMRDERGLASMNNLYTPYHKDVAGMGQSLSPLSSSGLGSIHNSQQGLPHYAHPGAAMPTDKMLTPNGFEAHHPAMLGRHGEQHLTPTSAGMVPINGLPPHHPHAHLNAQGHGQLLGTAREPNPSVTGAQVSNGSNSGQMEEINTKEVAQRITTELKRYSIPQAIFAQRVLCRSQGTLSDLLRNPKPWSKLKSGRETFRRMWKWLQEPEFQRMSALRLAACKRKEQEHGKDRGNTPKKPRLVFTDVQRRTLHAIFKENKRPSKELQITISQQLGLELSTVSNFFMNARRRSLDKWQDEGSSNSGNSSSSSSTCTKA
# Sequence of Signal transducer and activator of transcription 3 (Homo sapiens) (P40763 whole entry, looked up): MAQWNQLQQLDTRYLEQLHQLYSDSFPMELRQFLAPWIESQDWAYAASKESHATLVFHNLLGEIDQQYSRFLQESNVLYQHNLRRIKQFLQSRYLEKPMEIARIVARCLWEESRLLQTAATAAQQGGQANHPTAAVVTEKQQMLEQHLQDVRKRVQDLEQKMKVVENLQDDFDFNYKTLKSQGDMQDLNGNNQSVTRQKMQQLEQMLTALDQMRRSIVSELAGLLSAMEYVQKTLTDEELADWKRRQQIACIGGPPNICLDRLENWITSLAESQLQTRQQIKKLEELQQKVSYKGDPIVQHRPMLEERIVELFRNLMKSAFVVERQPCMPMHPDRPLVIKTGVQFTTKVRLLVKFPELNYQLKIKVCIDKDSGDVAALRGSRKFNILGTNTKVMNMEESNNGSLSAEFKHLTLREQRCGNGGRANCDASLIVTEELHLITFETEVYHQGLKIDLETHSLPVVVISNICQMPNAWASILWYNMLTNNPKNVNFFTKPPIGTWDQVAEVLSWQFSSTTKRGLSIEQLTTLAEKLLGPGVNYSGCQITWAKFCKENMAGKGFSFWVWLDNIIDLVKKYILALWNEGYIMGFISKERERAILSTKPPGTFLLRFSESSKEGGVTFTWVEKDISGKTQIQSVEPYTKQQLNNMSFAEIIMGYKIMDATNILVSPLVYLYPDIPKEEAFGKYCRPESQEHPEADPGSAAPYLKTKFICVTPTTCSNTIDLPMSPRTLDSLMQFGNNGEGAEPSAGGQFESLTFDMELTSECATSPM
# Sequence of Estrogen receptor (Homo sapiens) (P03372 whole entry, looked up, the tested form may be a part): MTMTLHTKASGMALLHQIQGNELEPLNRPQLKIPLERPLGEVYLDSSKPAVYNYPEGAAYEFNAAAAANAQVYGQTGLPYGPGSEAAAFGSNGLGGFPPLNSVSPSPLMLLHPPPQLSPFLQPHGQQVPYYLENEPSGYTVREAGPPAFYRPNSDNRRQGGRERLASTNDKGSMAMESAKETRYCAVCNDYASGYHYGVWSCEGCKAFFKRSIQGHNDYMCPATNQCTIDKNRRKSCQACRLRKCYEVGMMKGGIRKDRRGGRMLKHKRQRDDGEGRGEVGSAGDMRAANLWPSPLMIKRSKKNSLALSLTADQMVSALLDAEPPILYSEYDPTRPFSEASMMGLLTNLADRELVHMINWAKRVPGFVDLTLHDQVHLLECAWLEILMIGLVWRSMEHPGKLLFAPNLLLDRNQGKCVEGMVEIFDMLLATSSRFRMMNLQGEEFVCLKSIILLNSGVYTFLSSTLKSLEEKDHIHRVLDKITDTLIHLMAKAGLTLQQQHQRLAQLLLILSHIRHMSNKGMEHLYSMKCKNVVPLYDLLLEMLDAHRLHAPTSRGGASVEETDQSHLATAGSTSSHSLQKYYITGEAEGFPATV
# Sequence of Nuclear receptor subfamily 1 group I member 3 (Homo sapiens) (Q14994 whole entry, looked up, the tested form may be a part): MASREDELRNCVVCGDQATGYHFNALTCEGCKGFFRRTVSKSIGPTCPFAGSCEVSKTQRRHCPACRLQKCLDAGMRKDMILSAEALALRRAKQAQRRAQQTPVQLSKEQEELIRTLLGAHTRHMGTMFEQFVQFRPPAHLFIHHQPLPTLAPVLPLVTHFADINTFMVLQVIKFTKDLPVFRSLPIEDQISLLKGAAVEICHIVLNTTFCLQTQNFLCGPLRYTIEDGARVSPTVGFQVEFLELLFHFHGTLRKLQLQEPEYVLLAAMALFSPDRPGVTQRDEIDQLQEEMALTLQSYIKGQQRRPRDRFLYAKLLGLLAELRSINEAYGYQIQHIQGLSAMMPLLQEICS
smiles,measurement,setting,value
Cc1ccccc1OP(=O)(Oc1ccccc1C)Oc1ccccc1C,outcome,[1],inactive
same,AC50,[2],10.8 µM (active)
same,outcome,[3],inactive
same,outcome,[4],inactive
same,AC50,[5],0.0902 µM (active)
same,outcome,[6],inactive
same,outcome,[7],inactive
same,outcome,[8],inactive
same,AC50,[9],71.8 µM (active)
same,outcome,[10],inactive
same,outcome,[11],inactive
same,outcome,[12],inactive
same,outcome,[13],inactive
same,outcome,[14],inactive
same,AC50,[15],56.1 µM (active)
same,AC50,[16],0.533 µM (active)
NNCCO,outcome,[1],inactive
same,outcome,[17],inactive
same,outcome,[2],inactive
same,outcome,[5],inactive
same,AC50,[7],25.4 µM (active)
same,outcome,[8],inactive
same,outcome,[9],inactive
same,outcome,[10],inactive
same,outcome,[11],inactive
same,outcome,[12],inactive
same,outcome,[13],inactive
same,outcome,[14],inactive
same,outcome,[15],inactive
same,outcome,[16],inactive
CCCCOP(=O)(CCCC)OCCCC,outcome,[1],inactive
same,outcome,[17],inactive
same,outcome,[2],inactive
same,outcome,[3],inactive
same,outcome,[4],inactive
same,AC50,[5],6.97 µM (active)
same,outcome,[6],inactive
same,outcome,[8],inactive
same,outcome,[9],inactive
same,outcome,[10],inactive
same,outcome,[11],inactive
same,outcome,[12],inactive
same,outcome,[13],inactive
same,outcome,[14],inactive
same,outcome,[15],inactive
CC(=O)C(F)(F)C(F)(F)F,outcome,[1],inactive
same,outcome,[17],inactive
same,outcome,[2],inactive
same,outcome,[3],inactive
same,outcome,[4],inactive
same,outcome,[5],inactive
same,outcome,[6],inactive
same,outcome,[7],inactive
same,outcome,[8],inactive
same,outcome,[9],inactive
same,outcome,[10],inactive
same,outcome,[11],inactive
same,outcome,[12],inactive
same,outcome,[13],inactive
same,outcome,[14],inactive
same,outcome,[15],inactive
same,outcome,[16],inactive
same,outcome,[18],inactive
C#CCOC(=O)/C=C(C)/C=C/CC(C)CCCC(C)C (centres undefined),outcome,[1],inactive
same,outcome,[17],inactive
same,outcome,[2],inactive
same,outcome,[3],inactive
same,outcome,[4],inactive
same,outcome,[5],inactive
same,outcome,[6],inactive
same,outcome,[7],inactive
same,outcome,[8],inactive
same,outcome,[9],inactive
same,outcome,[10],inactive
same,outcome,[11],inactive
same,outcome,[13],inactive
same,outcome,[14],inactive
same,outcome,[15],inactive
same,outcome,[19],inactive
same,outcome,[18],inactive
CCCCCCCCCCCCOS(=O)(=O)O,outcome,[1],inactive
same,AC50,[2],2.2 µM (active)
same,outcome,[2],inactive
same,outcome,[4],inactive
same,outcome,[5],inactive
same,outcome,[8],inactive
same,outcome,[9],inactive
same,outcome,[10],inactive
same,AC50,[11],11.1 µM (active)
same,outcome,[11],inactive
same,outcome,[12],inactive
same,outcome,[13],inactive
same,outcome,[14],inactive
same,outcome,[15],inactive
